This is an account of results in PubChem BioAssay AID1007 (NMMLSC, 2008).

Out of some 190,000 compounds screened, about 80 (0.04%) were called active. Only a sample is shown. Values without a mark were called inactive. No stated cut-off is given here; in the data, active means inhibition above about 40%.

The target in the experiment is Bcl-2-like protein 1 (Homo sapiens) (UniProt Q07817). Kind of experiment: Bcl-XL/Bim peptide interaction blockers – biochemical, multiplexed, bead flow cytometry, human Bcl-XL, primary screen (AID 1007). Conditions: Bim peptide-Bcl-XL binding, fluorescence, at 10 µM, active compounds read high. A general note: A flow cytometer gives signals particle by particle.
Bcl-2-like protein 1 (Homo sapiens), sequence (Q07817 whole entry, looked up): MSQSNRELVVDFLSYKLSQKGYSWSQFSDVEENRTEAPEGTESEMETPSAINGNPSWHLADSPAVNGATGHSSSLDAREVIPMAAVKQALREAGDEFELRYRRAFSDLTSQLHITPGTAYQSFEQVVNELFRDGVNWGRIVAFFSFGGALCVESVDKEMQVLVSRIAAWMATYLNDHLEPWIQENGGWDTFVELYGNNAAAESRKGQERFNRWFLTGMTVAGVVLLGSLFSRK
Turning to `CC1CC(=S)Nc2ccccc2N1Cc1ccccc1` (configuration not stated), the inhibition (usually the change of the read-out against control, counted positive when it falls) is -6%.
Take `CSc1ccccc1NC(=O)Cc1ccc(Br)cc1`: the inhibition was -4%.
As for `CCCN(CC(=O)Nc1ccccc1C)C(=O)c1cc(=O)[nH]c2ccccc12`, the inhibition was 2%.
As to `Cc1cc(=O)oc2c1c(C)nn2-c1ccc(Cl)cc1`, the inhibition is 1%.
Regarding `COc1ccc(C(C)=O)cc1CSc1nc2nc(C)cc(C)n2n1`, the inhibition is -2%.
Regarding `Cc1nc(S(=O)(=O)c2ccc(Br)cc2)nc2c1CCC2`, the inhibition is 0%.
Consider `COc1cc(C(=O)N2C(=O)c3cccc(N)c3C2=O)cc(OC)c1OC`, for which the inhibition is -2%.
The same measure for `Cc1ccc(C)c(OCC(=O)N2CCN(C(=O)c3ccco3)CC2)c1`: -8%; for `COc1cc(C(=O)Nc2cc(C(F)(F)F)ccc2N2CCOCC2)ccc1O`: -6%; for `CCCn1nc(Oc2nc(NC(C)C)nc(N(C)C)n2)ccc1=O`: -2%.
Regarding `NS(=O)(=O)c1ccc(NC(=O)/C=C/c2ccccc2Cl)cc1`, the inhibition was 1%.
In the case of `NNC(=O)COc1ccc(C2SCCS2)cc1`, the inhibition is 0%.
In the case of `COc1ccc(-n2nnnc2SCC(=O)NCc2cccs2)cc1`, the inhibition was 1%.
As for `Cn1c(-c2ccc(F)cc2)cnc1SCC(=O)NNC(=O)Cc1ccccc1`, the inhibition is 0%.
On to `Cc1ccc(CC(=O)Nc2cccc(C#N)c2)cc1`, for which the inhibition is -4%.
The same measure for `C[C@H](NC(=O)c1ccccc1Cl)C(=O)OCCOc1cccc(Cl)c1`: -14%.
Turning to `Cn1nnnc1NCc1ccc(Cl)c(Cl)c1`, the inhibition was 0%.
For the molecule `COc1ccc(CNC(=O)C2CCN(S(C)(=O)=O)CC2)cc1`, the inhibition is -3%.
Turning to `CC(Nc1ccccc1)c1cccnc1` (configuration not stated), the inhibition is -2%.
As to `CCOC(=O)NC(=O)CSc1nnc(SCCC(=O)O)s1`, the inhibition was -10%.
On to `O=C(Nc1ccccc1-c1ccccc1)c1cccs1`, for which the inhibition is -3%.
Regarding `CC(C)(C)c1ccc(C(=O)NCc2nnc(SCC(=O)N3CCCc4ccccc43)n2-c2ccccc2)cc1`, the inhibition is -8%.
On to `Cc1ccc(O)c(-c2cc(C(=O)NCc3ccccc3)[nH]n2)c1`, for which the inhibition was -3%.
With `C/C(N)=C(/C#N)C(=O)COC(=O)c1cc(-c2cccc(Br)c2)nc2ccccc12`, the inhibition is -1%.
On to `CCOC(=O)N1CCN(C(=O)c2ccccc2N(Cc2ccccc2)S(=O)(=O)c2ccc(OC)cc2)CC1`, for which the inhibition is 0%.
On to `Cc1ccc(S(=O)(=O)/N=S(\C)C(C)C)cc1` (configuration not stated), for which the inhibition was -3%.
The same measure for `COc1ccccc1CNC(=O)CNC(=O)c1cn(-c2ccccc2OC)c(=O)c2ccccc12`: -2%; for `CC(=O)OC(COc1ccc(F)cc1)Cn1cnc2ccccc21` (configuration not stated): -4%.
The same measure for `O=C(Nc1ccc(F)c([N+](=O)[O-])c1)C1CC(=O)N(Cc2ccccc2)C1` (configuration not stated): 0%; for `Cc1ccnc2nc(C(=O)OCC(=O)N(CC(C)C)CC(C)C)nn12`: -7%.
The same measure for `Cc1ccc(OCC(=O)Nc2ccccc2Sc2ccc(Cl)cc2)c([N+](=O)[O-])n1`: 0%.
In the case of `O=C1N/C(=N\N=C\c2ccco2)SC1Cc1ccc(F)cc1` (configuration not stated), the inhibition was -4%.
With `CCNC(=O)NC(=O)C(C)OC(=O)C1CCN(S(=O)(=O)c2ccccc2F)CC1` (configuration not stated), the inhibition is -2%.
For the molecule `CN1CCN(/N=C2/C(=O)Nc3ccc([N+](=O)[O-])cc32)CC1`, the inhibition is 0%.
Take `COc1ccc(CN2CCC(c3nc4ccc(Cl)cc4[nH]3)CC2)cc1`: the inhibition is 0%.
Turning to `CC(=O)Nc1ccc(S(=O)(=O)N(C)c2ccc(OCC(=O)OCC(=O)N3CCCCC3)cc2)cc1`, the inhibition is -3%.
As for `Cc1cc(C)cc(NC(=O)COC(=O)c2cc(C)oc2C)c1`, the inhibition was -4%.
With `O=C(CN1CCN(C/C=C/c2ccccc2)CC1)Nc1ccc(F)cc1F`, the inhibition is -1%.
With `CN=C(c1ccccc1)c1c(C)cccc1C`, the inhibition was -9%.
With `COc1cccc(OCCCN2CCCCCC2)c1`, the inhibition was -1%.
For the molecule `Cc1cc(O)ccc1NC1=CC(=O)CC(C)(C)C1`, the inhibition was 0%.
As for `C#CCNC(=O)C1=C[C@@H](c2ccccc2)[C@H](CCCO)[C@@H](OCC)O1`, the inhibition was -1%.
